In PubChem BioAssay AID1159580 (chemical genetic matrix, 2015):
Values joined by “and” are separate entries in the source; they are usually repeats but may differ in a detail not shown here. Identical values can stand only once. The campaign covered roughly 5,500 compounds. About 2,000 (36%) were called active. Not shown: some 18% with an inconclusive outcome. Cut-off read from the data, not from the text of the source: active = normalized growth mostly below about 0.91 (no sharp cut-off); inconclusive = no clear call, values can overlap the other calls; inactive = mostly above about 0.92. Some of the results follow.

Experiment: chemical genetic growth profiling, strain panel (AID 1159580);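 note: tested at 20 µM; growth read once vehicle control cultures reached saturation at 30 °C; 1 = growth at the plate median or of vehicle wells; lower values mean less growth of the strain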
Settings: S. cerevisiae deletion strains, growth OD

Measured: normalized growth

CC(=O)O[C@H]1C[C@@H](OC(C)=O)C(C)(C)C2C[C@@H](OC(C)=O)[C@]3(C)C(CC[C@@]4(C)[C@H](c5ccoc5)OC(=O)[C@H]5O[C@]543)[C@]21C (some centres not stated)
inactive: locus YAL021C, strain ccr4, active compounds read low 0.993 | locus YAL026C, strain drs2, active compounds read low 0.984 | locus YAL030W, strain snc1, active compounds read low 0.993 | locus YBL061C, strain skt5, active compounds read low 0.993 | locus YBR009C, strain hhf1, active compounds read low 1.02 | locus YBR021W, strain FUR4, active compounds read low 0.969 | locus YBR023C, strain chs3, active compounds read low 0.996 | locus YBR171W, strain sec66, active compounds read low 0.991 | locus YBR229C, strain ROT2, active compounds read low 0.992 | locus YBR231C, strain swc5, active compounds read low 1.01 | locus YBR279W, strain paf1, active compounds read low 1 | locus YCL011C, strain gbp2, active compounds read low 1 | locus YCL016C, strain dcc1, active compounds read low 0.992 | locus YCL029C, strain bik1, active compounds read low 1.01 | locus YCL061C, strain MRC1, active compounds read low 1 | locus YCL069W, strain vba3, active compounds read low 0.999 | locus YCR088W, strain abp1, active compounds read low 1 | locus YDL005C, strain med2, active compounds read low 0.993 | locus YDL035C, strain GPR1, active compounds read low 1.02 | locus YDL040C, strain nat1, active compounds read low 0.999 | locus YDL074C, strain BRE1, active compounds read low 1.01 | locus YDL101C, strain DUN1, active compounds read low 0.991 | locus YDL134C, strain PPH21, active compounds read low 0.994 | locus YDL185W, strain tfp1, active compounds read low 1 | locus YDL192W, strain arf1, active compounds read low 1.01 | locus YDR001C, strain nth1, active compounds read low 0.976 | locus YDR069C, strain doa4, active compounds read low 0.975 | locus YDR101C, strain arx1, active compounds read low 1.02 | locus YDR137W, strain rgp1, active compounds read low 0.963 | locus YDR159W, strain sac3, active compounds read low 0.96 | locus YDR162C, strain NBP2, active compounds read low 1.02 | locus YDR195W, strain ref2 0.954 | locus YDR297W, strain sur2, active compounds read low 0.998 | locus YDR318W, strain mcm21, active compounds read low 1.01 | locus YDR334W, strain swr1, active compounds read low 0.971 | locus YDR335W, strain msn5, active compounds read low 0.993 | locus YDR388W, active compounds read low 0.999 | locus YDR392W, strain spt3, active compounds read low 0.989 | locus YDR502C, strain sam2, active compounds read low 0.998 | locus YEL003W, strain gim4, active compounds read low 0.988 | locus YEL037C, strain rad23, active compounds read low 0.994 | locus YEL061C, strain CIN8 (second series), active compounds read low 0.991 | locus YEL061C, strain CIN8, active compounds read low 1.02 | locus YER015W, strain faa2, active compounds read low 1 | locus YER016W, strain bim1, active compounds read low 0.993 | locus YER110C, active compounds read low 1 | locus YER111C, strain swi4, active compounds read low 0.988 | locus YER155C, strain BEM2 (second series), active compounds read low 0.996 | locus YER155C, strain BEM2, active compounds read low 1 | locus YER167W, strain BCK2, active compounds read low 0.998 | locus YFR010W, strain ubp6, active compounds read low 0.973 | locus YGL078C, strain dbp3, active compounds read low 0.997 | locus YGL086W, strain mad1, active compounds read low 1.02 | locus YGL167C, strain pmr1, active compounds read low 0.987 | locus YGL173C, strain kem1, active compounds read low 0.999 | locus YGL227W, strain vid30, active compounds read low 1.01 | locus YGL240W, strain doc1, active compounds read low 0.999 | locus YGL248W, strain PDE1, active compounds read low 0.99 | locus YGL253W, strain hxk2, active compounds read low 0.995 | locus YGR078C, strain PAC10, active compounds read low 0.991 | locus YGR135W, strain pre9, active compounds read low 0.979 | locus YGR252W, strain gcn5, active compounds read low 0.966 | locus YHR013C, strain ard1, active compounds read low 0.987 | locus YHR027C, strain rpn1, active compounds read low 0.968 | locus YHR030C, strain SLT2, active compounds read low 0.978 | locus YHR079C, strain IRE1 (second series), active compounds read low 0.989 | locus YHR079C, strain IRE1, active compounds read low 0.984 | locus YHR094C, strain hxt1, active compounds read low 1.01 | locus YHR129C, strain ARP1, active compounds read low 1.02 | locus YHR142W, strain chs7, active compounds read low 1 | locus YHR200W, strain rpn10, active compounds read low 0.995 | locus YIL066C, strain RNR3, active compounds read low 1.01 | locus YIL073C, strain SPO22, active compounds read low 0.989 | locus YIL125W, strain kgd1, active compounds read low 0.996 | locus YIR030C, strain dcg1, active compounds read low 1 | locus YJL092W, strain hpr5, active compounds read low 1.01 | locus YJL095W, strain BCK1 (second series), active compounds read low 0.995 | locus YJL095W, strain BCK1, active compounds read low 1.02 and 0.984 | locus YJL115W, strain asf1, active compounds read low 0.974 | locus YJL129C, strain trk1, active compounds read low 0.979 | locus YJL134W, strain LCB3, active compounds read low 1.02 | locus YJL154C, strain vps35, active compounds read low 0.98 | locus YJL164C, strain tpk1, active compounds read low 0.997 | locus YJL166W, strain qcr8, active compounds read low 1.03 | locus YJL168C, strain set2, active compounds read low 0.999 | locus YJL187C, strain SWE1 (second series), active compounds read low 0.989 | locus YJL187C, strain SWE1, active compounds read low 0.999 | locus YJR043C, strain POL32, active compounds read low 1.02 | locus YJR066W, strain TOR1, active compounds read low 0.932 | locus YKL009W, strain mrt4, active compounds read low 1 | locus YKL068W, active compounds read low 1.01 | locus YKL160W, strain elf1, active compounds read low 1 | locus YKL190W, strain CNB1, active compounds read low 1.01 | locus YKR001C, strain vps1, active compounds read low 1 | locus YKR026C, strain gcn3, active compounds read low 0.995 | locus YKR091W, strain srl3, active compounds read low 0.989 | locus YLL001W, strain dnm1, active compounds read low 0.988 | locus YLL026W, active compounds read low 0.997 | locus YLL041C, strain sdh2, active compounds read low 0.987 | locus YLR027C, strain aat2, active compounds read low 1.01 | locus YLR039C, strain RIC1, active compounds read low 0.981 | locus YLR058C, strain SHM2, active compounds read low 1.01 | locus YLR102C, strain apc9, active compounds read low 0.999 | locus YLR113W, strain HOG1, active compounds read low 1.03 | locus YLR221C, strain rsa3, active compounds read low 0.995 | locus YLR258W, strain gsy2, active compounds read low 0.998 | locus YLR262C, strain YPT6 (second series), active compounds read low 0.969 | locus YLR262C, strain YPT6, active compounds read low 0.974 | locus YLR268W, strain sec22, active compounds read low 1 | locus YLR320W, strain mms22, active compounds read low 1.02 | locus YLR330W, strain CHS5, active compounds read low 1.01 | locus YLR342W, strain FKS1, active compounds read low 1 | locus YLR357W, strain rsc2, active compounds read low 0.997 | locus YLR370C, strain arc18, active compounds read low 0.995 | locus YLR371W, strain rom2, active compounds read low 1 | locus YLR384C, strain iki3, active compounds read low 1.01 | locus YLR418C, strain cdc73, active compounds read low 0.996 | locus YML016C, strain PPZ1, active compounds read low 1.01 | locus YML032C, strain rad52, active compounds read low 1 | locus YML120C, strain ndi1, active compounds read low 0.995 | locus YML124C, strain tub3, active compounds read low 1 | locus YMR058W, strain fet3, active compounds read low 0.985 | locus YMR078C, strain ctf18, active compounds read low 0.989 | locus YMR125W, strain sto1, active compounds read low 0.983 | locus YMR129W, active compounds read low 0.994 | locus YMR205C, strain PFK2, active compounds read low 0.988 | locus YMR223W, strain ubp8, active compounds read low 0.996 | locus YMR231W, strain pep5, active compounds read low 0.981 | locus YMR307W, strain GAS1, active compounds read low 0.895 | locus YNL067W, strain RPL9B, active compounds read low 1.01 | locus YNL071W, strain lat1, active compounds read low 0.992 | locus YNL128W, strain TEP1, active compounds read low 1.02 | locus YNL153C, strain GIM3, active compounds read low 1.02 | locus YNL183C, strain NPR1, active compounds read low 0.93 | locus YNL209W, strain ssb2, active compounds read low 0.995 | locus YNL233W, strain BNI4, active compounds read low 0.974 | locus YNL248C, strain rpa49, active compounds read low 0.971 | locus YNL250W, strain rad50, active compounds read low 0.98 | locus YNL271C, strain bni1, active compounds read low 1 | locus YNL298W, strain CLA4, active compounds read low 1.01 | locus YNL307C, strain MCK1, active compounds read low 0.986 | locus YNL322C, strain KRE1 (second series), active compounds read low 0.999 | locus YNR049C, strain mso1, active compounds read low 0.991 | locus YNR052C, strain pop2, active compounds read low 0.996 | locus YOL012C, strain htz1 1 | locus YOL147C, strain pex11, active compounds read low 0.999 | locus YOR001W, strain rrp6, active compounds read low 0.979 | locus YOR061W, strain CKA2, active compounds read low 0.997 | locus YOR069W, strain VPS5, active compounds read low 0.991 | locus YOR070C, strain gyp1, active compounds read low 0.986 | locus YOR080W, strain dia2, active compounds read low 0.997 | locus YOR083W, strain WHI5, active compounds read low 1 | locus YOR106W, strain vam3, active compounds read low 0.983 | locus YOR136W, strain idh2, active compounds read low 0.996 | locus YOR144C, strain elg1, active compounds read low 1 | locus YOR184W, strain ser1, active compounds read low 1 | locus YOR231W, strain MKK1, active compounds read low 0.987 | locus YOR265W, strain rbl2, active compounds read low 0.989 | locus YOR270C, strain vph1, active compounds read low 0.858 | locus YOR290C, strain snf2, active compounds read low 0.994 | locus YOR316C, strain cot1, active compounds read low 0.999 | locus YPL051W, strain arl3, active compounds read low 1 | locus YPL055C, strain LGE1, active compounds read low 1.02 | locus YPL078C, strain atp4, active compounds read low 1.01 | locus YPL106C, strain sse1, active compounds read low 1.05 | locus YPL240C, strain hsp82, active compounds read low 0.994 | locus YPL256C, strain CLN2, active compounds read low 0.989 | locus YPR119W, strain clb2, active compounds read low 1.01 | locus YPR141C, strain kar3, active compounds read low 0.996 | locus YPR163C, strain tif3, active compounds read low 1 | locus YPR167C, strain met16, active compounds read low 1 | strain wtn01, active compounds read low 1
